# According to PubChem BioAssay (Tox21):
# Results filed as inconclusive are left out. Activity calls are given as the source filed them. Calls come from the whole dose curve; as a rule, active = well fitted cell-killing curve with a large enough effect in the repeat runs; inconclusive = weak or mixed curves, or effect the other way; inactive = flat fitted curve, though single readings scatter.
# Assay: qHTS assay to identify small molecule agonists of the androgen receptor (AR) signaling pathway in the presence of an antagonist - cell viability counter screen (AID 1259379); note: nearly all actives have a fitted effect of over 25% in size
# Details: MDA-kb2 viability, CellTiter-Fluor, 16 h; series mostly up to 92.4 µM; activity change, negative = cytotoxicity: at the top concentration
# Text: National Center for Advancing Translational Sciences [NCATS]
# NIH Chemical Genomics Center [NCGC]
# U.S. Environmental Protection Agency [EPA]
# National Institutes of Environmental Health Sciences [NIEHS]
# National Toxicology Program [NTP]
# U.S. Food and Drug Administration [FDA]
# Androgen receptor (AR) is an important member of nuclear receptor family. Its signaling plays a critical role in AR-dependent prostate cancer and other androgen related diseases. Considerable attention has been given in the past decades to develop methods to study and screen for the environmental chemicals that have the potential to interfere with metabolic homeostasis, reproduction, developmental and behavioral functions. Therefore AR binding assay for screening against androgen agonists and antagonists can be used to identify potential endocrine disruptors.
# MDA-kb2 cells (from ATCC, deposited by Wilson et al.) are human breast carcinoma cells that were stably transfected with a luciferase reporter gene under control of the MMTV promoter that contains response elements for both androgen receptor (AR) and glucocorticoid receptor (GR). This particular screening for measuring luciferase reporter gene activity using MDA-kb2 cells against Tox21 10K library compounds is a confirmation study on agonist mode screening in the presence of AR-antagonist compound (Nilutamide) at 3.0uM final concentration. The cytotoxicity of the compounds was tested in parallel by measuring the cell viability using CellTiter-Fluor assay system (Promega, Madison, WI) in the same wells.
# Tox21 Assay Protocol Summary:
# MDA-kb2 cells (cells cultured without CO2) were dispensed at 3,000 cells/well in 4uL of culture medium into white wall/solid-bottom 1536-well plates (Corning Life Sciences, Corning, NY) using a Multidrop Combi (Thermo Fisher Scientific Inc., Waltham, MA) dispenser. The assay plates were incubated at 37C and 0% CO2 for 5hr. One uL of 3.0uM (final concentration) Nilutamide or assay buffer was added using two separate tips of Flying Reagent Dispenser (FRD, Aurora Discovery, San Diego, CA). Then 23nL of compounds dissolved in DMSO at 15 concentrations and positive controls were transferred to the assay plates using a Pintool station (Wako, San Diego, CA). The assay plates were incubated at 37C and 0% CO2 for 16 hr. After 15hr incubation at 37C, 1uL/well CellTiter-Fluor reagent (Promega Corporation) was added to each well of the assay plates using FRD. After 1hr incubation at 37C and 0% CO2, the fluorescence signal was measured using a ViewLux plate reader (PerkinElmer, Shelton, CT).
# % is set by controls: 0 for no effect and ±100 for the full control effect; potency is the fitted concentration of half-maximal effect.
SMILES,"activity change, negative = cytotoxicity",Potency
CC(C)(O)c1ccc(CNC(=O)c2cccnc2Oc2ccc3nonc3c2)cc1,-2.53% (inactive),
CC1(C)[C@H](C(=O)O)N2C(=O)C[C@H]2S1(=O)=O,2.3% [at 42.5 µM] (inactive),
O=C(O)c1cccc(-c2noc(-c3ccccc3F)n2)c1,5.19% [at 42.5 µM] (inactive),
OC(CCN1CCCC1)(c1ccccc1)C1CCCCC1 (stereo not given),-11.1% [at 42.5 µM] (inactive),
CCC(OCCCOC)OC(C)=O (stereo not given),1.29% (inactive),
C1C[C@@H]2[C@H]3CC[C@H](C3)[C@@H]2C1,1.8% (inactive),
CO/N=C(/C(=O)N[C@@H]1C(=O)N2C(C(=O)O)=C(COC(N)=O)CS[C@H]12)c1ccco1,-0.211% (inactive),
CCOC(=O)c1ccc(OCCN2C[C@H](O)[C@@H](O)[C@H](O)[C@H]2CO)cc1,5% [at 42.5 µM] (inactive),
Cc1cc(C)c(N)cc1C,-0.345% (inactive),
CC(=O)Nc1cc(S(=O)(=O)O)cc2cc(S(=O)(=O)O)c(N=Nc3ccccc3)c(O)c12,,27.3 µM (active)
CCOC(=O)OC(C)OC(=O)[C@@H]1N2C(=O)[C@@H](NC(=O)[C@H](N)c3ccccc3)[C@H]2SC1(C)C (stereo not given in full),1.08% [at 42.5 µM] (inactive),
CC1(C)S[C@@H]2[C@H](NC(=O)C(c3ccccc3)S(=O)(=O)O)C(=O)N2[C@H]1C(=O)O (stereo not given in full),4.04% [at 42.5 µM] (inactive),
CC(C)(C)C(=O)C(=O)O,-3.04% (inactive),
CN1CC(=O)N2[C@H](c3ccc4c(c3)OCO4)c3[nH]c4ccccc4c3C[C@@H]2C1=O,-4.7% [at 42.5 µM] (inactive),
Cc1ccc(Cl)c(Nc2ccccc2C(=O)O)c1Cl,-2.61% [at 42.5 µM] (inactive),
C[C@H]1c2cccc(O)c2C(O)=C2C(=O)[C@]3(O)C(O)=C(C(N)=O)C(=O)[C@@H](N(C)C)[C@@H]3[C@@H](O)[C@@H]21,1.55% [at 42.5 µM] (inactive),
CCCCCC#CC(=O)OC,-1.89% (inactive),
CCOC(C)=O,-1.3% (inactive),
O=[N+]([O-])c1cc(C2CCCCC2)c(O)c([N+](=O)[O-])c1,,24.3 µM (active)
CCOC(=O)[C@H](CCc1ccccc1)N[C@@H](C)C(=O)N(CC(=O)O)C1Cc2ccccc2C1,2.34% [at 42.5 µM] (inactive),

SMILES,"activity change, negative = cytotoxicity",Potency
CC(=O)OCC[N+](C)(C)C,1.83% [at 42.5 µM] (inactive),
CN1C(=O)OC(C)(C)C1=O,-0.402% (inactive),
Cc1cccc(O)c1N,-12% (inactive),
O=C(OCC(O)CO)c1ccccc1Nc1ccnc2cc(Cl)ccc12 (stereo not given),-8.8% [at 42.5 µM] (inactive),
CC(C)C[C@H](NC(=O)[C@H](CCc1ccccc1)NC(=O)CN1CCOCC1)C(=O)N[C@@H](Cc1ccccc1)C(=O)N[C@@H](CC(C)C)C(=O)[C@@]1(C)CO1,,1.19 µM (active)
COc1ccccc1Oc1c(NS(=O)(=O)c2ccc(C(C)(C)C)cc2)nc(-c2ncccn2)nc1OCCO,-2.68% [at 42.5 µM] (inactive),
O=C=Nc1ccc(Cl)c(Cl)c1,3.59% (inactive),
CN1C(C(=O)Nc2ccccn2)=C(O)c2sccc2S1(=O)=O,-13.5% [at 42.5 µM] (inactive),
C=C(C)[C@@H]1CCC2=CCC[C@@H](C)[C@]2(C)C1,-5.77% (inactive),
O=C(Cn1ccnc1[N+](=O)[O-])NCCO,2.3% [at 42.5 µM] (inactive),
O=C(OC(=O)c1ccccc1)c1ccccc1,1.45% (inactive),
CCCCC(CC)CN (stereo not given),-2.35% (inactive),
CC1(C)O[C@@H]2C[C@H]3[C@@H]4C[C@H](F)C5=CC(=O)C=C[C@]5(C)[C@H]4[C@@H](O)C[C@]3(C)[C@]2(C(=O)CO)O1,0.431% [at 42.5 µM] (inactive),
CO[C@]1(NC(=O)CSC(F)F)C(=O)N2C(C(=O)O)=C(CSc3nnnn3CCO)CO[C@H]21,5.45% [at 42.5 µM] (inactive),
O=C=Nc1cccc(C(F)(F)F)c1,0.674% (inactive),
C/C=C\C/C=C/CCCCCCCCOC(C)=O,-5.78% (inactive),
OC1(c2ccccc2)CCNCC1,0.206% [at 42.5 µM] (inactive),
CCC(=O)OC,-2.42% (inactive),
CN1C(=O)N(c2ccccc2Br)Cc2cnc(Nc3ccc4c(c3)OCC(CO)O4)nc21 (stereo not given),,61.1 µM (active)
Cc1ccc2c(Br)cc(Br)c(O)c2n1,-12.9% [at 42.5 µM] (inactive),
